Assay outcomes: PubChem BioAssay, National Center for Advancing Translational Sciences (NCATS)
Shown are actives, neighbours in structure and some others; about 2.3% of the full set was active somewhere.
Giardia killer = Giardia lamblia killing | Giardia lamblia trophozoite viability | hit rate 0.15% among 340,000 | AID 540267 | activity change, % at 7.66 µM, hits read low; in the data active means activity change below about -80%; inconclusive means between about -30% and that limit;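 further: parasites exposed to compound for two days anaerobically before the ATP read; on the % scale 0 is the no-effect control and ±100 the full control effect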
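Each well holds 100 Giardia trophozoites and compound. After two days (48 hrs) at 37 deg C in anaerobic conditions, ATP is quantified by luminescence.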
Nrf2 activator = Nrf2 pathway activation | AREc32 ARE-luciferase reporter (MCF7-derived line), luminescence, 24 h | Potency, µM (doses to about 46.1 µM), for the others: at the highest dose activation, hits mostly activators | hit rate 0.31% among 410,000 | AID 624171; further: potency means the concentration at half of the fitted maximal effect; % of control where 0% means no effect; nearly all actives have a fitted effect of over 65% in size
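Steps: seed AREc32_Fluc cells (1000/well, 5% FBS OPTI-MEM); incubate overnight at 37 deg C; add 23 nL compound; incubate 24 hr; add Steady-Glo; hold 30 min RT; read luminescence.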
Nrf2 inh = blocks Nrf2 signaling; A549 ARE-Fluc reporter, luciferase luminescence, 18-24 h; hit rate 2.1% among 360,000; Potency, µM (titrated, usually from 46 µM), without a hit: at the highest dose activity change, negative = inhibition, usual class: inhibitors; further: potency means the concentration at half of the fitted maximal effect; on the % scale 0 is the no-effect control and ±100 the full control effect; nearly all actives have a fitted effect of over 60% in size
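Cells were seeded and rested 2 h, then exposed to compounds for 18-24 h. CellTiter-Fluor was read first as a viability measure. BugLite was added 15 min before the final luminescent read of ARE-luciferase activity in A549 cells.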
Apoferritin bind = binds horse apoferritin like a general anesthetic | P02791 | apoferritin/1-aminoanthracene competitive binding, fluorescence | Potency, µM (top dose mostly 77.5 µM), without a hit: at the top dose activity change, negative = displacement, hits mostly inhibitors | hit rate 0.074% among 350,000 | AID 485281; further: potency means the concentration at half of the fitted maximal effect; on the % scale 0 is the no-effect control and ±100 the full control effect; nearly all actives have a fitted effect of over 20% in size
Target sequence (P02791 2-175 limits assumed): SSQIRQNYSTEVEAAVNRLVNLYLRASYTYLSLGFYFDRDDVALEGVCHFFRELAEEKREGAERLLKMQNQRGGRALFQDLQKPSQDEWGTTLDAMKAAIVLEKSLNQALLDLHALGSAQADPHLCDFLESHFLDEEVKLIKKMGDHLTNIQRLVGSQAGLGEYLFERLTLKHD
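Steps: apoferritin (10 uM) was premixed with half-saturated 1-AMA in PBS, compounds were pin-transferred, plates stood 10 min at room temperature, fluorescence was read at 380/535 nm, and curves were fitted with a Hill equation.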
mIDH1 inhibitor = inhibitors of human mutant IDH1 R132H | O75874 | IDH1-R132H enzyme, NADPH consumption, diaphorase/resazurin fluorescence | Potency, µM (highest dose often 76.6 µM), for inactives: top-dose activity change, negative = inhibition, actives largely listed as inhibitors | hit rate 0.093% among 390,000; further: potency means the concentration at half of the fitted maximal effect; on the % scale 0 is the no-effect control and ±100 the full control effect; nearly all actives have a fitted effect of over 65% in size
Target sequence (O75874 whole entry R132H, stated change not applied): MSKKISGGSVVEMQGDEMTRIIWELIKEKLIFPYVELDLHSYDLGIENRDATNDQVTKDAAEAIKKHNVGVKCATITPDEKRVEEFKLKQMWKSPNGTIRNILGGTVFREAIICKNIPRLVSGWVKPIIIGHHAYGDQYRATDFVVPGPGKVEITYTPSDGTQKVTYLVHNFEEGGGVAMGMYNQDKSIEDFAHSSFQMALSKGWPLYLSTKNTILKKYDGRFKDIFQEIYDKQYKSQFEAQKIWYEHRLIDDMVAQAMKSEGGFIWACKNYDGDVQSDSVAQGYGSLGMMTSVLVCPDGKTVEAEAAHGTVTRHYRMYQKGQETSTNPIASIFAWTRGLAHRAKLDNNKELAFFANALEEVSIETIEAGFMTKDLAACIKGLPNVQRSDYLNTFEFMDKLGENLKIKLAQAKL
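IDH1-R132H (0.5 ug/mL dispensed) in pH 7.5 Tris buffer was preincubated 30 min with compound, then given a substrate mix of 0.016 mM NADPH and 2 mM alpha-KG for 80 min at room temperature; remaining NADPH was read by diaphorase/resazurin fluorescence.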
A549 viability = counter-screen for Nrf2 inhibitors: cytotoxicity in A549 cells | A549 ARE-Fluc cells, CellTiter-Fluor viability, 18-24 h | Potency, µM (doses to about 46 µM), inactives show at the highest dose activity change, negative = cytotoxicity, usual class: inhibitors | hit rate 0.16% among 390,000; further: potency means the concentration at half of the fitted maximal effect; on the % scale 0 is the no-effect control and ±100 the full control effect
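Cytotoxicity counterscreen: CellTiter-Fluor fluorescence was measured in A549 ARE_Fluc cells after 18-24 h of compound exposure in a concentration series. The subsequent BugLite luminescent read reports ARE-luciferase activity.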
* hit, by the source's call; ? = inconclusive; . = no result given; [ ] = dose if it differs, or a comment. Unless noted, the call rests on the fitted dose curve; in most records, active means well fitted curve in the direction sought with a large enough effect; inconclusive means small, poorly fitted or top-dose-only effect, or another doubt; inactive means no such curve, though single readings can be large; an effect the other way counts as inactive or inconclusive.

SMILES	Giardia killer	Nrf2 activator	Nrf2 inh	Apoferritin bind	mIDH1 inhibitor	A549 viability
Cc1ccc(OCC(=O)N/N=C/c2ccc([N+](=O)[O-])o2)cc1	-101.2*	4.0%	20.6µM*	-11.1%	3.1%	-24.7%
COc1ccc(CN(Cc2ccccc2)S(=O)(=O)c2ccccc2)cc1COc1ccc(NC(C)=O)cc1	.	.	15.8%	.	.	-7.8%
O=C(O)c1cc(=O)c2cc(Cl)ccc2[nH]1	.	.	.	3.5%	.	.
O=C(NCCc1csc(-c2cccc(F)c2)n1)c1ccccc1C(F)(F)F	.	6.3%	.	-2.1%	3.4%	5.3%
CC(C)(C)OC(=O)NCc1ccc(CNC(=O)c2[nH]cnc2C(=O)N[C@@H](Cc2ccccc2)C(=O)OC(C)(C)C)cc1	8.5	4.7%	23.1µM*	-3.3%	-23.5%	-15.0%
CCC(CO)Oc1cc(NCc2ccccc2)c2ncn(C(C)C)c2c1 (stereo unspecified)	3.0	-5.2%	0.0%	.	-5.5%	0.5%
COc1ccc(CNc2ncc(-c3ccc(F)cc3)n2C)c2ccccc12	37.2	-1.9%	20.6µM*	-17.5%	9.0%	-0.4%
O=C(Cn1c(=O)n(-c2ccc(F)c(Cl)c2)c(=O)c2sc3ccccc3c21)NC1CCCCC1	.	0.0%	-2.8%	-4.2%	5.4%	-6.7%
CCC(=NNC(=O)c1ccc2c(c1)nc(C)n2CC)c1cc(F)ccc1O	9.8	-0.3%	6.51µM*	.	1.9%	-6.7%
Cn1c2ccccc2c2cnn(CC(=O)NCCCN3CCCCC3)c(=O)c21	.	-0.1%	14.0%	3.2%	-3.5%	6.2%
CC(C)N1CC=C2C(C#N)=C(N)C(C#N)(C#N)C(c3ccccc3)C2C1 (stereo unspecified)	20.2	0.5%	?	59.6%	?	-15.6%
COc1ccc(-c2cc3nc(C)c(C)c(N4CCN(C(=O)c5ccoc5)CC4)n3n2)cc1	.	0.9%	.	.	-8.5%	.
COc1ccc(-c2ccc3ncnc(NCc4cccs4)c3c2)cc1	.	.	0.0%	.	.	20.8%
CC(=O)Nc1ccc(C2=NNC(=Nc3ccc(S(=O)(=O)N4CCOCC4)cc3)SC2)cc1	16.8	2.2%	-23.9%	-10.5%	13.1µM*	-12.5%
CC(C)c1ccc(S(=O)(=O)/N=C2/C=C(Sc3ncn[nH]3)C(=O)c3ccccc32)cc1	-7.7	-3.2%	18.4µM*	-14.7%	19.8%	?
N#C/C(=N\Nc1cccc([N+](=O)[O-])c1)C(=O)c1ccc(Br)cc1	5.6	14.1%	9.2µM*	-12.9%	-5.1%	-22.2%
CCc1ccccc1S(=O)(=O)Cc1ccc(C(=O)NCc2ccc(Cl)cc2)o1	.	4.6%	?	-13.0%	-20.0%	-0.6%
Cc1cccc(C)c1Nc1c(-c2ccccc2Cl)nc2cnccn12	.	4.7%	9.1%[9.27 µM]	0.1%	-3.6%	-16.9%
Cc1ccc(-n2c3nc(=O)[nH]c(=O)c-3cc3cc([N+](=O)[O-])ccc32)cc1C	-0.3	3.4%	14.6µM*	-13.4%	15.7%	?
Cc1nc2c(c(=O)n1CCC1=CCCCC1)c1nc3ccccc3nc1n2/N=C/c1ccccc1	11.8	0.7%	?	-12.8%	-0.7%	.
CC(=O)Nc1ccc(S(=O)(=O)Nc2nnc(C)s2)cc1	.	-1.8%	.	.	1.7%	.
Cc1cccc(CSC2=CS(=O)(=O)c3ccccc3N2)c1	3.9	-0.1%	?	?	-2.1%	0.2%
CC(=O)c1c(C)[nH]c(C(=O)OCC(=O)NCCCc2ccccc2)c1C	-22.0	3.1%	?	.	23.1%	-1.1%
CCCc1cc(-n2ccnc2C)n2c(nc3ccccc32)c1C#N	0.5	-0.8%	-3.1%	.	6.5%	-6.3%
COC(=O)c1scc(C)c1NC(=O)Nc1ccccc1	0.5	4.7%	.	-1.2%	5.3%	-6.9%
SMILES	Giardia killer	Nrf2 activator	Nrf2 inh	Apoferritin bind	mIDH1 inhibitor	A549 viability
COc1ccc(OC2C(=O)N(Cc3ccc4c(c3)OCO4)C2c2cccs2)cc1 (stereo unspecified)	11.1	2.2%	13µM*	.	1.0%	-26.2%
O=C(NC(=S)N(CCc1ccccc1)CCc1ccccc1)c1ccco1	1.6	?	18.4µM*	-3.0%	2.0%	-19.6%
COc1ccc(C(=O)NC(=O)Nc2cc(C)ccn2)cc1	?	-0.7%	7.31µM*	-7.1%	6.0%	16.5%
NC(=O)c1c(NC(=O)CN2CCN(S(=O)(=O)c3ccccc3)CC2)sc2c1CCC2	-1.2	-0.6%	18.4µM*	.	5.6%	?
Clc1ccc(-c2nc3cnccn3c2Nc2ccc3c(c2)OCO3)cc1	-22.7	-0.7%	23.1µM*	-5.4%	-10.8%	?
Cc1ccc(C)c(NC(=O)C(Cc2ccccc2)n2cccc2)c1 (stereo unspecified)	.	3.9%	-28.5%	-1.5%	20.4%	-1.4%
Cc1ccc2oc(C(=O)N(Cc3sccc3C)C3CCS(=O)(=O)C3)c(C)c2c1 (stereo unspecified)	.	6.3%	23.1µM*	-9.6%	.	-15.4%
CCn1c(CN2CCCCC2)nc2cc(NC(=O)COc3ccccc3C(C)(C)C)ccc21	.	-0.6%	10.3%	-14.1%	-2.5%	4.0%
CC[N+]1=C(C)C(C)(C)c2cc(C)ccc21	17.4	-0.9%	10.3µM*	-7.9%	-0.7%	-18.1%
Cc1ccc(C)c(NC(=O)c2cc(=O)c3cc(C)cc(C)c3o2)c1	.	0.5%	19.4%	-0.2%	-6.1%	-4.2%
Cc1c(NC(=O)c2ccc([N+](=O)[O-])o2)cccc1-c1nc2ncccc2o1	-92.0*	-0.2%	-13.9%	0.3%	34.4%	-4.4%
CC1=C(C(=O)OC2CCCCCCC2)C(c2cc3c(cc2Br)OCO3)CC(=O)N1 (stereo unspecified)	-0.7	-0.3%	20.6µM*	-16.8%	-14.0%	?
Cc1cc2nn(-c3ccccc3)nc2cc1NC(=O)COc1ccc(Cl)cc1	.	0.6%	19.3%	3.3%	-3.3%	-0.9%
CCC(C(=O)NC1CCCCC1)N(Cc1cccs1)C(=O)CCC(=O)Nc1cc(C)on1 (stereo unspecified)	-4.3	-0.1%	8.2µM*	-6.5%	-2.5%	-14.1%
Nc1c(Cl)ncnc1N/N=C/c1ccc2ccccc2n1	-6.8	?	13µM*	-18.1%	-4.1%	?
NC(=O)N/N=C\c1ccc([N+](=O)[O-])o1	.	.	.	-9.6%[29.3 µM]	.	.
Cc1ccc(NC(=O)c2ccc([N+](=O)[O-])o2)c(C)c1	-90.1*	?	-2.5%	-9.5%	6.6%	-6.6%
CC(=O)c1c(C)nn(CC(O)COc2ccc3c(c2)CCC3)c1C (stereo unspecified)	24.1	-0.4%	9.2µM*	-4.8%	9.4%	1.7%
COc1ccc(C2/C=C\CN(S(=O)(=O)c3ccc(C)cc3)C(Cc3ccccc3)C(=O)N2Cc2ccc(F)cc2)cc1 (stereo unspecified)	-5.8	.	20.0%	-16.0%	.	5.7%
